Compound activity (PubChem BioAssay)
GCN5L2 inh = GCN5L2 (KAT2A) acetyltransferase inhibition | Q92830 | GCN5L2 HAT assay, ThioGlo1 CoA-SH fluorescence | Potency, µM (doses to about 58.9 µM), inactives show at the highest dose activity change, negative = inhibition, most hits filed as inhibitors | 0.21% of 390,000 active
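Fluorescence readout, Ex340nm/Em540nm: ThioGlo1 (50uM final) reacts with free CoA thiol released as 20nM GCN5L2 acetylates H3(1-25) peptide (75uM) using acetyl-CoA (70uM). Compound and enzyme sat 15 min beforehand; 20 min room-temperature reaction.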
DT40 TDP1 CPT = DT40-hTDP1 cell growth loss with CPT; chicken DT40 Tdp1-/-;hTDP1 cells + 20 nM CPT, ATP luminescence, 48 h; Potency, µM (highest dose often 46.2 µM), without a hit: at the highest dose activity change, negative = growth inhibition, actives largely listed as inhibitors; 12% of 420,000 active; further: nearly all actives have a fitted effect of over 55% in size
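Chicken DT40 Tdp1-/- cells complemented with human TDP1, 400 cells/well, exposed to compounds plus 20 nM camptothecin for at least 48 h at 37 C; viability read as ATP content by CellTiter-Glo luminescence.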
TDP1 block = blocks human tyrosyl-DNA phosphodiesterase 1 | Q9NUW8 | recombinant TDP1, AlphaScreen DNA substrate cleavage | Potency, µM (highest dose often 130 µM), without a hit: at the top dose activity change, negative = inhibition, hits mostly inhibitors | 0.28% of 350,000 active; further: nearly all actives have a fitted effect of over 40% in size
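Here, a 5' biotin and 3' phosphotyrosine-FITC DNA oligonucleotide reports Tdp1 activity: intact substrate bridges AlphaScreen beads, while cleavage leaves a 3' phosphate and drops signal. All incubations at room temperature.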
DT40 TDP1 no CPT = qHTS for Inhibitors of human tyrosyl-DNA phosphodiesterase 1 (TDP1): qHTS in cells in absence of CPT | 15% of 420,000 active | DT40 Tdp1-/- hTDP1 cells, no CPT, ATP luminescence, 48 h | Potency, µM (titrated, usually from 46.2 µM), for inactives: at the top dose activity change, negative = growth inhibition, actives largely listed as inhibitors; further: nearly all actives have a fitted effect of over 55% in size
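Luminescent ATP content (CellTiter-Glo) served as the growth readout. Knockout chicken DT40 cells expressing human TDP1 were exposed to compounds without camptothecin for a minimum 48 hr at 37 °C.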
VDR inh = blocks the human vitamin D receptor; P11473; VDR-SRC2-3 peptide fluorescence polarization, 2 h; Potency, µM, for inactives: max response, negative = inhibition, usual class: inhibitors; 0.93% of 400,000 active; AID 504847
Target sequence (P11473 whole entry, looked up): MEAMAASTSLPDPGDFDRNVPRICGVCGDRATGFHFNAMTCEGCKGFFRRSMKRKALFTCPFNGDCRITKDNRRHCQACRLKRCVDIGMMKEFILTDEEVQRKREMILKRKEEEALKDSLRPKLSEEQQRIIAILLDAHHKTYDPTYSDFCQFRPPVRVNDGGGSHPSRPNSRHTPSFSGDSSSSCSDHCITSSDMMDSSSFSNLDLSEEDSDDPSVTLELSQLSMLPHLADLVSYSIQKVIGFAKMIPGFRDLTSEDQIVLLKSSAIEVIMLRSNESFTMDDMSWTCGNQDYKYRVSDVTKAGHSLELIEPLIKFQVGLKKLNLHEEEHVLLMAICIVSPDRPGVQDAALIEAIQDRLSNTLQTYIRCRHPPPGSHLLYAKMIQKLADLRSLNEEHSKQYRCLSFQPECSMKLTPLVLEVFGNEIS
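Reagent solutions, kept cold and dark, are dispensed first; compounds are then pinned in at 23 nl, plates briefly spun, and incubated 2 h at ambient temperature. Inhibition of VDR–SRC2-3 peptide binding is read by fluorescence polarization.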
PLK1 PBD inh = inhibitors of human PLK1 polo-box domain binding; AID 720504; Plk1 PBD binding of FITC phosphopeptide, fluorescence polarization; P53350; 2.8% of 360,000 active; Potency, µM, without a hit: max response, negative = inhibition, hits mostly inhibitors; further: series mostly up to about 57 µM; nearly all actives have a fitted effect of over 65% in size
* marks the source's active call; other numbers are inactive results; ? = inconclusive; / = not tested or not shown; [ ] = another dose, or the depositor's remark. Rows were chosen to be rich in hits. Some 18% of all compounds tested hit in one or more screens of this group. The call rests on the fitted dose curve; in most records, active means well fitted curve in the direction sought with a large enough effect; inconclusive means small, poorly fitted or top-dose-only effect, or another doubt; inactive means no such curve, though single readings can be large; an effect the other way counts as inactive or inconclusive. On the % scale 0 is the no-effect control and ±100 the full control effect; potency means the concentration at half of the fitted maximal effect.

SMILES	GCN5L2 inh	DT40 TDP1 CPT	TDP1 block	DT40 TDP1 no CPT	VDR inh	PLK1 PBD inh
Cc1ccc(Cn2c(=N)c(C(=O)NCC3CCCO3)cc3c(=O)n4ccccc4nc32)cc1 (configuration not stated)	-2%	?	10%	?	5%	1%
CCCCCc1ccc(CC(=O)N2CCOCC2)cc1	-4%	?	5%	-1%	-12%	-17%
COc1ccc(NCc2nnc(SCc3ccc(Cl)cc3)n2-c2ccccc2)cc1	-10%	?	4%	18µM*	-27%	-5%
O=S(=O)(NCc1ccccc1)c1ccc(Cl)cc1	?	-7%	0%	-7%	-6%	-14%
CC(=O)Nc1ccc(-c2ccnc3c2CC(C(=O)NCc2ccc(N4CCN(C)CC4)cc2)O3)cc1 (configuration not stated)	/	?	/	?	/	3%
Cc1ccccc1N1CCN(C2CCCN(C(=O)CCN3CCCCC3=O)C2)CC1 (configuration not stated)	-3%	3%	0%	25%	-5%	?
COc1cccc(/C=N/Nc2ncnc(Cl)c2N)c1O	-4%	0.82µM*	11%	0.52µM*	5%	0%
COc1ccc(C)cc1N(C(=O)COc1cccc(F)c1)c1nc2ccccc2s1	-3%	?	5%	?	-3%	3%
Cc1ccc(S(=O)(=O)/N=C(/Nc2cccc(O)c2)c2ccccc2)cc1	-9%	?	/	?	15%	0%
COc1ccc(C2C=C(c3ccc(Br)cc3)Nc3nnnn32)c(OC)c1 (configuration not stated)	1%	-98%	4%	23µM*	11%	/
Cc1ccc2c(c1)N(C(=O)CCC(=O)Nc1ccc(F)cc1F)CC(C)O2 (configuration not stated)	-3%	5.2µM*	3%	7.3µM*	-10%	/
CCOc1ccc(CNS(=O)(=O)c2ccc3c(c2)CCCN3C(C)=O)cc1OC	2%	?	-2%	18µM*	-2%	/
Cc1ccc(C2=CC(c3ccc(N(C)C)cc3)n3nnnc3N2)cc1 (configuration not stated)	1%	18µM*	4%	21µM*	9%	6%
CNC(=O)c1sccc1SCc1ccc(Cl)cc1Cl	-6%	21µM*	2%	18µM*	1%	-6%
Cc1ccc2c(CC(=O)Nc3ccc(S(=O)(=O)N4CCCCC4)cc3)coc2c1	-12%	?	4%	?	6%	/
Cc1ccccc1NC(=O)Nc1nc(C(N)C2CCCCC2)cs1 (configuration not stated)	/	23µM*	/	?	/	-4%
Cc1cc(C)cc(NC(=O)c2sc3nc(-c4ccccc4)cn3c2C)c1	-18%	15µM*	4%	12µM*	-4%	/
O=C1NC(Cc2ccccc2)c2nc3ccc(Br)cc3c(=O)n2-c2cc(Cl)ccc21 (configuration not stated)	-3%	/	1%	/	/	/
Cc1ccc(-n2nnnc2CNC(=O)c2ccccc2)cc1C	-2%	-17%	5%	-15%	13%	/
Cc1cccc(-c2nnc(-c3cccc(NC(=O)Cc4cccs4)c3)o2)c1	-9%	18µM*	5%	15µM*	14%	1%
Cc1nc2c(c(C)c1CCC(=O)Nc1ccc(F)cc1)c(=O)n(C)c(=O)n2C	-5%	?	3%	13µM*	8%	/
CCc1cccc(NC(=O)CN2C(=O)COc3ccc(S(=O)(=O)Nc4ccccc4)cc32)c1	-6%	?	6%	23µM*	7%	/
C=C1CC(COc2ccc3c(C)c(Cl)c(=O)oc3c2)(c2ccccc2)OC1=O (configuration not stated)	/	1.6µM*	/	1.6µM*	?	-5%
Cc1ccc(S(=O)(=O)N/N=C/c2ccccc2F)cc1[N+](=O)[O-]	1%	-7%	1%	-1%	-25%	?
CO[C@@H]1CN(C)C(=O)c2cc(NC(=O)NC3CCCCC3)ccc2OC[C@@H](C)N(CCc2ccccc2)C[C@H]1C	/	23µM*	/	16µM*	/	0%
SMILES	GCN5L2 inh	DT40 TDP1 CPT	TDP1 block	DT40 TDP1 no CPT	VDR inh	PLK1 PBD inh
COc1ccc(/C=N/NC(=O)C2C(=O)NCC2c2ccccc2)c(OC)c1 (configuration not stated)	3%	-8%	0%	-13%	-11%	1%
O=C(NC1CCCC1)C(c1cccs1)N(Cc1ccco1)C(=O)Cn1nnc(-c2cccs2)n1 (configuration not stated)	-28%	21µM*	5%	?	2%	-10%
Cc1cc(C)c(/C=C/c2onc(C)c2S(=O)(=O)N2CCC(C(=O)N(C)Cc3ccccc3)CC2)c(C)c1	-1%	?	4%	?	6%	/
Cc1ccc(CNC(=O)C2CCC(=O)N(Cc3ccccc3F)C2)s1 (configuration not stated)	-4%	-37%	2%	-4%	30%	-14%
COc1ccc(CN2CC(C(=O)N3CC(C)CC(C)C3)CC2=O)cc1 (configuration not stated)	-1%	-2%	3%	17%	-9%	27µM*
O=C(NCCc1ccccn1)c1ccc(OC2CCN(CCc3ccccc3)CC2)cc1	1%	-14%	0%	-4%	0%	-13%
COc1ccc2[nH]c3c(c2c1)CCN1C(=O)C(CC(=O)NC(C)(C)C)C[C@H](C(=O)N(C(C)C)C(C)C)[C@@]31C (some centres not stated)	0%	?	0%[56.1 µM]	?	-3%	-12%
COC(=O)c1ccccc1NC(=O)Cn1cc(S(=O)(=O)Cc2ccccc2F)c2ccccc21	-27%	15µM*	2%	21µM*	-5%	/
COc1ccc(CCNC(=O)Nc2ccc3nc([C@@H]4O[C@H](CO)[C@@H](O)[C@H](O)[C@H]4O)[nH]c3c2)cc1Br	/	-12%	/	0%	/	-8%
O=C(Nc1ccc(S(=O)(=O)N2CCCC2)cc1)C1CC(=O)N(CCc2ccccc2)C1 (configuration not stated)	/	?	/	?	/	-6%
CN(C)CCC1(C2=CCCC2)CC/C(=C/c2ccc(Cl)cc2)C1=O (configuration not stated)	/	7.3µM*	/	8.2µM*	-21%	-4%
COc1ccc(NC(=O)N(C)C[C@H]2Oc3c(NC(=O)c4nc5ccccc5s4)cccc3C(=O)N([C@@H](C)CO)C[C@H]2C)cc1	-7%	?	3%	?	4%	-10%
c1ccc(-c2nnsc2-c2ccccc2)cc1	-1%	-3%	/	20%	5%	1%
COc1ccc(N=Cc2nc(-c3ccco3)oc2O)cc1	-4%	?	2%	29µM*	0%	-7%
CCn1ccc(C(=O)Nc2c(C)nn(Cc3c(F)c(F)c(F)c(F)c3F)c2C)n1	0%	?	0%	16µM*	-8%	-5%
COc1ccc(C2CC3(CC(C)(C)NC(=S)N3)Oc3cc(O)cc(C)c32)cc1 (configuration not stated)	0%	9.2µM*	2%	8.2µM*	?	-6%
O=C1CCC/C1=c1\s/c(=C/c2cccnc2)c(=O)n1-c1ccccc1	/	?	/	?	-2%	-4%
CCc1ccc(C(=O)c2cnc3ccc(OC)cc3c2N2CCN(CC)CC2)cc1	-1%	?	5%	?	-10%	-6%
CC(=C/c1ccco1)/C=N/NC(=O)c1nnn(-c2nonc2N)c1CN(C)C	-3%	-7%	0%	-21%	3%	6%
